Measurements as given in PubChem BioAssay AID588795 (National Center for Advancing Translational Sciences (NCATS), 2011).
Several values for one entry are separate records, joined by “and”; a condition that tells them apart may be missing. Equal entries are not always repeated. Hit rate of the full screen: of about 390,000 compounds, about 1,400 (0.36%) were called active. Not shown: some 2% with an inconclusive outcome. The sample holds actives, similar compounds and a random draw of the others, so the mix is not that of the screen. Calls come from the whole dose curve; as a rule, active = well fitted inhibition curve with a large enough effect; inconclusive = small, poorly fitted or top-dose-only effect; inactive = no such curve, though single readings can be large or run the other way. The source holds several records for some structures; these can differ, active in one and inactive in another.

Biological target: Flap endonuclease 1 (Homo sapiens) (UniProt P39748)
Sequence (P39748 whole entry, looked up): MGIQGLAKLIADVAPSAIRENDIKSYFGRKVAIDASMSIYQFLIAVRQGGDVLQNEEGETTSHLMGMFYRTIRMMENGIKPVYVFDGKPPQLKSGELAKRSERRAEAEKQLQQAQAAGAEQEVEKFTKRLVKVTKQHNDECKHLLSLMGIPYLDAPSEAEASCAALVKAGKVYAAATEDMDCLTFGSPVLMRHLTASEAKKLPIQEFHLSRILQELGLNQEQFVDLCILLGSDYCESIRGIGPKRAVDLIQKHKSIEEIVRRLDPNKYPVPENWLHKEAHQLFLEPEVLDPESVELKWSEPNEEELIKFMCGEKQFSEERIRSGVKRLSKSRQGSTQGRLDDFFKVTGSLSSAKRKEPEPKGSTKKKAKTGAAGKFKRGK
Assay: qHTS Assay for the Inhibitors of Human Flap endonuclease 1 (FEN1). Note: nearly all actives have a fitted effect of over 65% in size.
Conditions: Recombinant FEN1 flap cleavage, fluorescence, 15 min; series mostly up to 114 µM
How it was run: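 FEN1 at 10 nM, compound pretreatment for 15 min (room temperature), 50 nM final substrate to initiate; endpoint reads at 0 and 15 min; DMSO-only plates used as vehicle background.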
Potency is the fitted concentration of half-maximal effect.

Potency, inactive and 39.8 µM (active):
CC(C)(C)n1ncc2c(=O)n(Cc3ccc(Cl)cc3)cnc21

Potency, inactive:
CN=C1S/C(=C\c2c(OC)cc(OC)cc2OC)C(=O)N1C
O=C1/C(=C\c2ccccc2Cl)SC(=S)N1CCC(=O)N1CCCc2ccccc21
OC(CBr)C[n+]1cccc2cc(Br)ccc21 (stereo not drawn)
N#CCC(=O)N/N=C/c1cn(Cc2ccc3ccccc3c2)c2ccccc12
O=C(CCS(=O)(=O)c1ccccc1)N(Cc1cccnc1)c1nc2c(F)cccc2s1
COc1ccc(/C=C/c2ccnc3ccccc23)cc1OC
Cn1c(COc2ccccc2C(C)(C)C)nc2ccccc21
O=C(c1ccco1)N(Cc1cccs1)c1ccc(O)cc1
CN(C)c1ccc(/C=c2\[nH]c(=O)/c(=C/c3ccc(N(C)C)cc3)[nH]c2=O)cc1
COc1ccc(Cn2c(=O)[nH]c3cc(C(=O)N4CCN(C(=O)c5ccco5)CC4)ccc3c2=O)cc1
CCCCC(CCCC)c1ccc(C=Nc2ccc(/C=C/c3ccnc4ccccc34)cc2)cc1
OC[C@@H]1O[C@H](n2cnc3c(SCc4ccccc4)ncnc32)[C@H](O)[C@H]1O
Brc1cccc[n+]1Cc1cccc(C[n+]2ccccc2Br)c1
CC(C)(C)n1ncc2c(=O)n(Cc3c(Cl)cccc3Br)cnc21
COC(=O)c1ccc2c(c1)N(CC(=O)Nc1ccc(C)c(C)c1)C(=O)c1ccccc1S2
C[N+]1(CC(=O)c2cccs2)CCOCC1
CSc1n[nH]c(-c2ccco2)n1
CCOC(=O)N1CCN(C(=O)CNC(=O)Cc2ccc(Cl)cc2)CC1
CCc1ccc(OCCCn2c(CCCNC(=O)C3CCCCC3)nc3ccccc32)cc1
O=S(=O)(c1cccc(C(F)(F)F)c1)N1CCN(c2nc(-c3cccs3)nc3ccccc23)CC1
CS(=O)c1ccc(/C=C2\C=Cc3ccccc32)cc1 (stereo not drawn)
O=C1O/C(=C\c2ccc(O)cc2)C(O)=C1c1ccc(O)cc1
O=C(O)C1=C/C(=C/C=[N+]2c3cc(O)c(O[C@H]4OC(CO)[C@@H](O)[C@@H](O)[C@@H]4O)cc3C[C@@H]2C(=O)[O-])C[C@H](C(=O)O)N1 (stereo partly drawn)
O=C(O)c1cccc(N=NN2CCCCCC2)c1
COC(=O)c1ccccc1NS(=O)(=O)c1ccc2[nH]c(=O)[nH]c2c1
O=C(Nc1ccc(N2CCOCC2)cc1)c1ccc(-c2ccccc2[N+](=O)[O-])o1
Brc1nc2ncnc(NCc3ccco3)c2[nH]1
CN(C(=N)N)c1ccc(/C=C2\C=Cc3ccccc32)cc1
CN(C)c1cccc2ccccc12
COc1cc2[nH]c(C)c(CCN3CCN(c4ccccc4)CC3)c2cc1OC
Cc1nc([N+](=O)[O-])cn1CC(=O)Nc1ccc2c(c1)OCO2
CCc1c(C)nc2c(OC)cccc2c1Cl
CN(Cc1ccccc1)c1ccc(/C=C/c2ccnc3ccccc23)cc1
Nc1nc(N)c(N=O)c(N)n1
CC(C)(C)OC(=O)N1CCC(c2c(C(=O)NCc3ccccn3)cnn2-c2ccc(F)cc2)CC1
COc1cccc(OC)c1C(=O)Nc1ccc2c(c1)n(C)c(=O)n2C
CN(C)CCCn1c(-c2ccc(Cl)cc2)csc1=Nc1ccccc1
Cc1ccc(S(=O)(=O)N2CCN(c3nc(-n4cnc5ccccc54)nc4ccccc34)CC2)cc1
Cc1ccc(-c2nnc(SCC(=O)NCc3ccccc3)nc2-c2ccc(C)cc2)cc1
CCOc1n[nH]c(-c2ccccc2)n1
O=C(CSc1nc(=O)n(Cc2cccnc2)c2c1CCC2)Nc1ccc(F)cc1F
CCOC(=O)c1ccc(CS(=O)c2ccc(Cl)cc2)o1 (stereo not drawn)
O=C1NC(c2ccc(-c3ccccc3[N+](=O)[O-])o2)C(C(=O)c2ccc(Cl)cc2)C(O)(C(F)(F)F)N1 (stereo not drawn)
O=C(NCCc1ccccc1)c1ccc2c(c1)N(Cc1ccccc1)C(=O)c1ccccc1S2(=O)=O
COc1ccccc1CNC(=O)C(=O)NCC(c1ccco1)S(=O)(=O)c1ccc(F)cc1 (stereo not drawn)
Fc1ccc(-c2ccc(NCCN3CCOCC3)nn2)cc1
CCC(C)N(c1ccc(/C=C/c2ccnc3ccccc23)cc1)C(C)CC (stereo not drawn)
O=C(COC(=O)CCCN1C(=O)c2cccc3cccc(c23)C1=O)NC1CCS(=O)(=O)C1 (stereo not drawn)
CCc1nnc(NC(=O)c2cc(S(=O)(=O)N3CCCCC3)ccc2C)s1
COc1ccc(Cl)cc1NC(=O)CCn1c(=O)c2cccn2c2ccccc21
CN(C)C1=C2C=CC=CC2/C(=C2/C=Cc3ccccc32)C=C1 (stereo not drawn)
CCOc1ncccc1C(=O)NNC(=O)c1cccc(S(=O)(=O)Nc2ccccc2OC)c1
CC(C)(C)c1ccc(C(=O)C[n+]2cccc3cc(Cl)ccc32)cc1
Cc1cccc(OP(=O)(Nc2c(C)n(C)n(-c3ccccc3)c2=O)Oc2cccc(C)c2)c1
CC(C)(C)n1ncc2c(=O)n(Cc3ccc(C(=O)c4ccccc4)cc3)cnc21
C/C=C/NNC(=O)Cc1ccc(OC)cc1
COc1cc2nc(C#Cc3nc4cc(OC)c(OC)cc4[nH]3)[nH]c2cc1OC
N#Cc1ccc[n+](CC(=O)c2ccc(F)cc2)c1
CC1(C)C=Cc2c(ccc(C(=O)/C=C/c3ccccc3)c2O)O1
O=C(C[n+]1ccncc1)c1ccc2c(c1)CCCC2
CN(C)Cc1cn(-c2ccccc2)nc1-c1ccccc1
Cc1cccc(C2CC(=O)Oc3c2c(=O)n(C)c2ccccc32)c1 (stereo not drawn)
NC(=O)Nc1ccc(/C=C/c2ccnc3ccccc23)cc1
CC(C)(C)c1ccc(C(=O)C[N+]2(C)CCCc3ccccc32)cc1 (stereo not drawn)
Oc1ccc(Cl)cc1C1C=C(c2ccc3c(c2)OCO3)NC(c2ccc(F)c(Br)c2)N1 (stereo not drawn)
CCN(CC)c1ccc(/C=C/c2c(C)cnc3ccc(C)cc23)cc1
O=C(NCCSc1ccccc1)c1ccco1
COc1ccc(OC)c(NC(=O)C2CCCN(S(=O)(=O)c3ccc4c(c3)CCCC(=O)N4)C2)c1 (stereo not drawn)
CNc1ccc(-c2nc(-c3ccco3)no2)cc1[N+](=O)[O-]
CCN1CCN(c2ccc(/C=C/c3ccnc4ccccc34)cc2)CC1
O=C(c1cnn2c1NC(=C1CC1)C=C2C(F)F)N1CCc2ccccc2C1
Oc1ccc(Br)cc1C1C=C(c2ccc3c(c2)OCO3)NC(c2ccc(Cl)cc2)N1 (stereo not drawn)
CN1CCN(c2oc(-c3ccc(COc4ccc(Cl)cc4)o3)nc2C#N)CC1
Cc1csc(NCC(=O)c2c[nH]c3ccccc23)n1
COc1cc(OC)c(OC)cc1/C=C1\C=Cc2ccccc21
Cc1ccc(/C=C(\C#N)C(=O)Nc2cc(C)ccc2C)cc1
CCCCNC(=O)Cn1c(SCc2cccc(Cl)c2)nc2ccncc21
CCc1ccc(NC(=O)c2sc3nc4c(cc3c2N)CN(CC)CC4)cc1
CC1CC(C)CN(c2oc(-c3ccc(OCc4ccc(Cl)cc4)cc3)nc2C#N)C1 (stereo not drawn)
ClC/C=C/C[n+]1ccccc1Cl
CCOc1nc(NCCN2CCOCC2)nc(Nc2ccc(C)cc2)n1
O=C(CN1C(=O)c2cccc3cccc(c23)C1=O)N1CCCCC1
CN(C(=O)CCN1C(=O)/C(=C/c2ccccc2F)SC1=S)C1CCS(=O)(=O)C1 (stereo not drawn)

Potency, active:
COc1cccc2c1C(=O)c1c(O)c3c(c(O)c1C2=O)CC(O)(C(C)=NNC(=O)c1ccc(Cl)c(Cl)c1)CC3OC1CC(N)C(O)C(C)O1 (stereo not drawn) 44.7 µM
CN1C(=O)/C(=C/c2ccco2)SC1=Nc1cccc(C(=O)O)c1 50.1 µM
O=C(O)c1c(Br)c(Br)c(Br)c(Br)c1C1c2ccc(O)cc2Oc2cc(O)ccc21 3.98 µM
O=C(O)C(c1ccccc1)N1C(=O)/C(=C\c2ccc(-c3cccc(Cl)c3)o2)SC1=S (stereo not drawn) 17.8 µM
C#CCOCCOCCOCCNc1nc(N2CCN(C(=O)CCCCCCCCCCNC(=O)Cn3cc(CCCCCN)nn3)CC2)nc(N2CCN(C(=O)CCCCCCCCCCNC(=O)[C@H](CO)n3cc(CCCSC)nn3)CC2)n1 39.8 µM
C[N+](C)(CCCCCC[N+](C)(C)CCCN1C(=O)c2cccc3cccc(c23)C1=O)CCCN1C(=O)c2cccc3cccc(c23)C1=O 2.51 µM
Cc1ccc(-c2nn(-c3ccccc3)cc2/C=C2\SC(=S)N(CCCCCC(=O)O)C2=O)o1 31.6 µM
O=[N+]([O-])c1c(NCCO)cc(Sc2nc3ccccc3s2)c2nonc12 44.7 µM
O=C1CSC(=S)N1/N=C/c1ccc(O)c([N+](=O)[O-])c1 28.2 µM
S=c1[nH]nc(-c2cc(-c3ccccc3)n[nH]2)n1/N=C/c1c2ccccc2cc2ccccc12 39.8 µM
CC1=NN(c2ccc(Cl)c(C(=O)O)c2)C(=O)/C1=C/c1ccc(-c2ccccc2[N+](=O)[O-])o1 28.2 µM
Cc1ccc(C(=O)O)cc1-c1ccc(/C=C2\SC(=O)N(CC(=O)Nc3ccc4c(c3)OCO4)C2=O)o1 39.8 µM
c1ccc(CSc2nnc(-c3ccco3)c(-c3ccco3)n2)cc1 56.2 µM
CCOc1cccc2c1N[C@@H](c1ccc(C(=O)O)cc1)[C@H]1CC=C[C@@H]21 14.1 µM
CCC(=C/c1sc2ccc3ccccc3c2[n+]1C)/C=C1\Sc2ccc3ccccc3c2N1C 12.6 µM
Cc1ccc(C)c(Nc2nnc(-c3ccc(C)c(S(=O)(=O)N4CCCCC4)c3)c3ccccc23)c1 89.1 µM
O=C(NNc1c2ccccc2nc2ccccc12)c1cc2ccccc2cc1O 50.1 µM
Cc1cccc(Oc2c([N+](=O)[O-])c(=O)n(C)c3ccccc23)c1 20 µM
Cc1nc(N=C(N)N)nc2c(C)cccc12 35.5 µM
